The structures appear in SMILES notation. Screen size: about 65,000 compounds; about 450 (0.69%) were called active. Shown is part of a subset that was picked to be rich in actives. A number with no mark means an inactive call.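 How the source made its calls: active means activation above a set limit, the screen-wide mean activation plus 3 SD (cut at about 8.5% in these data); inactive means the rest.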

This passage reports activation results from PubChem BioAssay AID574 (The Scripps Research Institute Molecular Screening Center, 2007).

The target of the test is 5-hydroxytryptamine receptor 1E (Homo sapiens) (UniProt P28566). In words: activation of human serotonin 5HT1E receptor – cell-based, HTS, primary screen (AID 574).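 Further: 100% = positive control agonist at 1 µM giving full maximal response.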 Conditions: CHO 5-HT1E Ga15 NFAT-bla reporter, FRET; at 6 µM; stronger effect = higher value; 0% DMSO wells, 100% control agonist wells.
5-hydroxytryptamine receptor 1E (Homo sapiens), sequence (P28566 whole entry, looked up): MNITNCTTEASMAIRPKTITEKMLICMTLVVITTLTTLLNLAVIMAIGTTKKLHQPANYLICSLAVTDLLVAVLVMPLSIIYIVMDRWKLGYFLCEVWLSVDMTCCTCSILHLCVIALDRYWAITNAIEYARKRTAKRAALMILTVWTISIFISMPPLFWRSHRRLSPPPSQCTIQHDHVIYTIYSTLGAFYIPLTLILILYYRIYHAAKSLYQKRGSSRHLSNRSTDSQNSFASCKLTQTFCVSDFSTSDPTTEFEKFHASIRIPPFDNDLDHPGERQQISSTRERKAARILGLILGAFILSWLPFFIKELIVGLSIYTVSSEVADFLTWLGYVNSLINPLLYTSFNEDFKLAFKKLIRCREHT
In the case of `CS(=O)(=O)N(C(=O)NC(=O)NC1CCS(=O)(=O)C1)C1CCCCC1` (configuration not stated), the activation was 0.1%.

As to `CCCCN(C)C(=O)c1ccc2c(c1)N(CC)C(=O)c1ccccc1S2(=O)=O`, the activation is -1.1%. For `CCCc1nnc(NC(=O)c2cc(OC)cc(OC)c2)s1`, the activation is 0.7%.

On to `Cc1ccc(CCn2c3c(c4ccccc42)CN(C)CC3)cn1`, for which the activation is 0.2%. Turning to `CCOc1ccc(-n2c(SC(C)C(=O)OC)nc3c(c2=O)SCC3)cc1` (configuration not stated), the activation is 0.4%. On to `NC(=S)c1ccc(C(N)=S)o1`, for which the activation is 0%.

`Cc1c2cnn(-c3ccccc3)c(=O)c2c(C)n1CCCC(=O)N1CCN(C)CC1`: the activation was 1%. In the case of `Cc1ccc2nc3n(c(=O)c2c1)CCC3`, the activation was -0.8%. Take `COc1ccc(CC(=O)n2nc(-c3cccnc3)nc2N)cc1`: the activation was 0.2%.

Consider `Cc1cn(COC/C=C/c2ccccc2)c(=O)[nH]c1=O`, for which the activation is 0.2%.

`O=C(O)CCN1C(=O)CC2(CCCCC2)C1=O`: the activation was 9.8% (active). On to `COc1cccc2cc(C(C)N(CCCN3CCOCC3)C(=O)Nc3ccc(Cl)cc3)oc12` (configuration not stated), for which the activation was 15.9% (active). Consider `CCN1C(=O)CS/C1=N\c1nccs1`, for which the activation was -0.1%. Regarding `CCOc1ccccc1/C=c1\sc2nc(-c3ccco3)nn2c1=O`, the activation is 0.9%.

Regarding `CCCOc1ccccc1C(=O)NCCCC(=O)O`, the activation was 0%. As to `O=C(NC1CCCCC1)C1CCCN(S(=O)(=O)c2cccs2)C1` (configuration not stated), the activation was -0.4%. On to `CC1=C(C(=O)OC2CCCCC2)C(c2cccnc2)n2ncnc2N1` (configuration not stated), for which the activation was -0.4%.

In the case of `O=C(CC(NCCN1CCOCC1)C(=O)O)Nc1cccc(Cl)c1` (configuration not stated), the activation is -1.2%. As for `O=c1nc(N2CCOCC2)nc2n1CCO2`, the activation is 0.6%. For `Cn1c(=O)cc(SCC(=O)N2CCCC2)c2cc(Cl)ccc21` the value was -0.2%; for `CCCCn1nnnc1NCc1cc(OC)c(OC)c(OC)c1`, -0.7%.

As for `O=C(Nc1ccc(Oc2ccccc2)cc1)c1ccco1`, the activation was 0.3%. On to `CCOC(=O)c1cc2c(n(-c3ccc(C)cc3)c1=O)CCCC2=O`, for which the activation was 0.8%. The value for `Cc1nc2ccc(NC(=O)N3CCC(c4ccccc4)C3)cc2nc1C` (configuration not stated) was -0.6%. The value for `Cc1cc(=O)[nH]c(SCC(N)=O)c1C#N` was 0.8%; that for `Cc1ccc(F)cc1NC(=O)c1ccc2c(c1)OCO2` was -0.9%. Regarding `CN1CCN(Cc2c(O)ccc3c2oc(=O)c2ccccc23)CC1`, the activation is -1.2%.
